Only a selection was taken, and hits are over-represented in it overall.
Tgondii IFNg: T. gondii growth inhibition with IFN-gamma, primary screen, cell-based; Toxoplasma gondii growth in IFN-gamma-treated host cells; hits give low values; activity change, negative = inhibition, % (no concentration beside the values); 3.8% of 69,000 active; in the data active = activity change below about -70%, passing the limit was not always enough;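 also: host cells are HeLa cells infected with Toxoplasma gondii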
* marks the source's active call; other numbers are inactive results.

CCOc1ccc(CC(=O)N2CCCCC2c2ccnc3ncnn23)cc1 (centres undefined) was read as Tgondii IFNg 14.
For O=C(c1ccc(Br)o1)N1CCN(S(=O)(=O)c2cc3c4c(c2)CCN4C(=O)CC3)CC1 the results were Tgondii IFNg 26.
CN(C)C(=O)CN1CCOCC2(CCN(C(=O)Nc3ccc(Cl)cc3)CC2)C1 was read as Tgondii IFNg 0.
O=C1CCCN1[C@@H]1CN(Cc2nccs2)C[C@H]2CCCO[C@H]21 was read as Tgondii IFNg 189.
Cc1ccc(Cl)cc1NC(=O)Nc1ccc(-c2nc(-c3ccccc3)co2)cc1 was read as Tgondii IFNg -39.
`CO[C@@H]1CN(C)C(=O)c2ccc(NC(=O)c3nc4ccccc4s3)cc2OC[C@@H](C)N(Cc2cccnc2)C[C@H]1C` gave Tgondii IFNg -85*.
For CCc1nc(SCC(=O)NCc2sc(C)nc2CC)n[nH]1 the results were Tgondii IFNg -16.
Screening Cc1nn(CC(=O)NCc2ccco2)c(=O)c2nc(-c3ccccc3)sc12 returned Tgondii IFNg -28.
`COc1ccc(-c2nc(NC3CCCCCC3)c3ccccc3n2)cc1` gave Tgondii IFNg -52.
Cc1oc(C2CCN(C(=O)Nc3cccc(Cl)c3C)CC2)nc1C(=O)N(C)C was read as Tgondii IFNg 15.
Screening CCCOCCN1CCN(c2ncc(C)c(N(C)C)n2)CC1 returned Tgondii IFNg -4.
`O=C(Cn1ncc2c(N3CCN(c4ccccn4)CC3)ncnc21)NCc1ccccc1` gave Tgondii IFNg -105*.
Screening COc1ccc(CCNC(=O)N2CCN3CCN(C)CC3C2)cc1 (centres undefined) returned Tgondii IFNg 3.
Screening CC(C)Nc1n[nH]c2nc(C3CCN(C(=O)C(C)C)CC3)cc(C(F)(F)F)c12 returned Tgondii IFNg -65.
Screening COc1ccc(CCNC(=O)COc2ccc(Br)c(C)c2)cc1OC returned Tgondii IFNg -11.
O=C(N/N=C\c1cc([N+](=O)[O-])ccc1N1CCOCC1)c1ccccn1 was read as Tgondii IFNg 3.
`Cc1nc(C)c(CC(=O)N(C)C(C)c2ccc(F)cc2)c(=O)[nH]1` (centres undefined) gave Tgondii IFNg 17.
`C[C@H](CO)N1C[C@H](C)[C@H](CN(C)Cc2ccc(-c3ccccc3)cc2)Oc2ccc(N(C)C)cc2CC1=O` gave Tgondii IFNg -83*.
O=C(c1ccsc1)N1CCCn2nnc(CO)c2C1 was read as Tgondii IFNg 36.
`COc1cc2ncnc(Nc3ccc(F)c(Cl)c3)c2cc1OCCCN1CCOCC1` gave Tgondii IFNg 6.
Screening Cn1cc(N2CC3(CCN(CCO)C3)CC2=O)cn1 (centres undefined) returned Tgondii IFNg -87*.
CCOC1COC2(CCN(C(=O)CS(C)(=O)=O)CC2)C1 (centres undefined) was read as Tgondii IFNg 211.
`CCOc1ccc(-c2nc(CN(c3ccccc3OC)S(=O)(=O)c3ccccc3)c(C)o2)cc1` gave Tgondii IFNg -48.
COc1ccc(C(=O)NCCc2csc(-c3cccc(F)c3)n2)cc1 was read as Tgondii IFNg 7.
Screening Fc1ccc(-n2cccn2)c(CN2CCCC(OCc3ccccn3)C2)c1 (centres undefined) returned Tgondii IFNg 4.
For CCN1C(=O)CCc2cc(NC(=O)CC(C)C)ccc21 the results were Tgondii IFNg 5.
For CC(=O)N1CCO[C@H]2CCN(C(=O)C3CC=CC3)C[C@H]21 the results were Tgondii IFNg 1.
CC(C)N1CCOCC2(CCCN(C(=O)c3c[nH]c4ccccc34)C2)C1 (centres undefined) was read as Tgondii IFNg -8.
`COC(=O)c1c(NCc2cc(OC)ccc2OC)c2cccc(Cl)c2[nH]c1=O` gave Tgondii IFNg -7.
Screening Cc1cccc(-c2nc(C)c(CCNS(=O)(=O)c3ccccc3F)s2)c1 returned Tgondii IFNg inactive.
For COc1cc2c(cc1OC)C(c1ccnn1C)NCC2 (centres undefined) the results were Tgondii IFNg 50.
For Cc1cc(C)n(Cc2nc(-c3ccc(NC(=O)/C=C/c4ccccc4)cc3)oc2C)n1 the results were Tgondii IFNg -43.
`CC(C)CC(=O)Nc1ccc(S(=O)(=O)N2CCC3(CC2)Nc2cc(F)ccc2-n2cccc23)cc1` gave Tgondii IFNg -77*.
Fc1cccc(CN2CCN(Cc3ccc(-c4cccnc4)cc3)CC2)c1 was read as Tgondii IFNg -15.
Screening O=C(Nc1csc(Cc2c(Cl)cccc2Cl)n1)NN1CCOCC1 returned Tgondii IFNg -38.
COc1ccc(CN2C[C@@H]3CN(Cc4cnn(C)c4)C[C@H]3C2=O)cc1 was read as Tgondii IFNg -32.
Screening Cc1ccccc1-n1nc(C)c2c1CC(C)(C)CC2=O returned Tgondii IFNg -30.
Screening CCCCN(C1CCN(C(C)=O)CC1)S(=O)(=O)c1ccc2[nH]c(=O)ccc2c1 returned Tgondii IFNg 87.
`COc1ccc(CN2CC(OCc3cccnc3)CN(C(=O)c3ccc(C(C)=O)cc3)CC2=O)cc1` (centres undefined) gave Tgondii IFNg -2.
For Cc1nc(C(Cc2ccsc2)NC(=O)CCCN2CCCC2=O)sc1C (centres undefined) the results were Tgondii IFNg 37.
CCc1noc(CC)c1C(=O)Nc1nc(-c2ccc(OC)c(OC)c2)cs1 was read as Tgondii IFNg -82*.
`Cc1n[nH]c(C)c1CNC(=O)c1cc(C2CCCCC2)no1` gave Tgondii IFNg 23.
Screening CSc1ssc(=Nc2ccc(F)c(F)c2)c1-c1ccccc1 returned Tgondii IFNg -71*.
`CCCN(CCC)S(=O)(=O)c1ccc(C(=O)ON=C2C3CC4CC(C3)CC2C4)cc1` gave Tgondii IFNg -79*.
For Cc1ccc(N2CCCC2=O)cc1S(=O)(=O)Nc1ccc2c(c1)CC(=O)N2 the results were Tgondii IFNg 49.
`CN1CCN(CCCN(C)CC(C)(C)c2ccc(Cl)cc2)CC1` gave Tgondii IFNg -9.
CC(CC(=O)Nc1nc(C(C)(C)C)cs1)n1cncn1 (centres undefined) was read as Tgondii IFNg 5.
For CCOc1ccc(NC(=O)Nc2ccc(-c3nc(-c4cccc(Br)c4)co3)cc2)cc1 the results were Tgondii IFNg 1.
`COc1ccc2c(c1)CCC1C2CCC2(C)C(=O)CCC12` (centres undefined) gave Tgondii IFNg -14.
Screening CC(C)Cc1ccc(C(=O)C(C)N2CCN(c3ccc(C(F)(F)F)cn3)CC2)cc1 (centres undefined) returned Tgondii IFNg -43.
Screening COc1ccc(-c2nc(Cn3nnc(-c4nc(-c5cccs5)no4)c3C)c(C)o2)cc1 returned Tgondii IFNg -57.
For CC(C)N1CCC(c2ccnc3c(C(=O)N4CCCN(C)CC4)ncn23)CC1 the results were Tgondii IFNg -49.
Screening Cc1nnsc1C(=O)OCc1cc(F)cc(F)c1 returned Tgondii IFNg -77*.
For Cc1oc(-c2ccc(C(=O)NCc3ccc(OC(C)C)cc3)cc2)nc1CN1CCc2ccccc21 the results were Tgondii IFNg -88*.

Compound activity as filed in PubChem BioAssay.
